Compounds without any hit were thinned out: in the full panel of roughly 83,000, 20% have a hit.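 Testing used 96-well plates and a 48-hour single-concentration exposure. Example: -40 means 40% of the starting cells died.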 Values without a mark were called inactive. The source made the active and inactive calls. Rule for the calls: active = growth percent below 10; inactive = the rest.
How the values were obtained:
Test in all cases: NCI-60 one-dose screen, 48 h (100 = growth as untreated, 0 = no growth, -100 = all killed)
OVCAR-8 ovarian = conditions: 10 µM unless noted
OVCAR-5 ovarian = conditions: 10 µM unless noted
OVCAR-4 ovarian = conditions: 10 µM unless noted
IGROV1 ovarian = conditions: 10 µM unless noted
OVCAR-3 ovarian = conditions: 10 µM unless noted
HS 578T breast = conditions: 10 µM unless noted
NCI/ADR-RES ovarian = conditions: 10 µM unless noted
T-47D breast = conditions: 10 µM unless noted
BT-549 breast = conditions: 10 µM unless noted
MDA-MB-435 melanoma = conditions: 10 µM unless noted
SW-620 colon = conditions: 10 µM unless noted
MCF7 breast = conditions: 10 µM
HCT-116 colon = conditions: 10 µM unless noted
HCC-2998 colon = conditions: 10 µM unless noted
KM12 colon = conditions: 10 µM unless noted
SK-OV-3 ovarian = conditions: 10 µM unless noted

Row | Structure (SMILES) | growth (OVCAR-8 ovarian) | growth (OVCAR-5 ovarian) [%] | growth (OVCAR-4 ovarian) | growth (IGROV1 ovarian) | growth (OVCAR-3 ovarian) | growth (HS 578T breast) | growth (NCI/ADR-RES ovarian) | growth (T-47D breast) | growth (BT-549 breast) | growth (MDA-MB-435 melanoma) | growth (SW-620 colon) | growth (MCF7 breast) | growth (HCT-116 colon) | growth (HCC-2998 colon) | growth (KM12 colon) | growth (SK-OV-3 ovarian)
1 | C=CCN1C(=O)/C(=c2\sc3n(c2=O)NC2C(N=3)N(CC)C(=O)N2CC)c2ccccc21 (stereo not given) | 48.2% | 44.2 | 39.2% | 34.2% | 22.5% | 29.4% | 18.7% | 54.4% | 48.6% | -7.64% (active) | 34.3% | 34.3% | 14.8% | 38% | 24.5% | 
2 | O=c1c(-c2nc3ccccc3[nH]2)cc2ccccc2n1Cc1cn(Cc2ccccc2Cl)nn1 | 50.4% | 78.2 | -22% (active) |  | 19.8% | 19.2% | 40.6% | 66.4% | 13.3% | 15.1% | 37.5% | 26.2% | 18.2% | 78.3% | 45.5% | 
3 | COc1ccccc1CNC(=O)C1c2ccccc2C(=O)N(CC(C)C)C1c1cccs1 (stereo not given) |  | 84.2 |  | 71.8% | 58% | 68.8% | 71.4% | 42.5% | 78.9% | 71% | 78.6% | 66.4% | 59.9% | 48.3% | 32.7% | 106%
4 | Cc1ccc2sc3c(NCCCNCCO)nc4ccccc4c3c(=O)c2c1 | 22.4% | 90.7 | 60.4% | 48.8% | 26.6% | 44.2% | 72.6% | -39.5% (active) |  | -80% (active) | -78.2% (active) | -78.8% (active) | -67% (active) | -75.5% (active) | -50.4% (active) | 
5 | Cc1cc2c(c(C)c1Cl)C(=O)/C(=C/c1ccco1)O2 | 102% | 114 | 63.3% |  | 104% | 98.8% | 104% | 47.5% | 103% | 100% | 108% | 24.7% | 98.7% | 97.6% | 75.9% | 
6 | CCN(CC)c1cc(C)c2cc(NC(=O)c3cccc(OC)c3)ccc2n1 |  | 98.3 |  | 98.4% | 74.8% | 58.3% | 80.5% | 70.8% | 80.9% | 74.2% | 64.9% | 73.1% | 70.1% | 91.3% | 88.5% | 104%
7 | O=c1oc2ccc(Cl)cc2c(=O)n1-c1cc(C(F)(F)F)cc(C(F)(F)F)c1 | 7.66% (active) | 25.2 | 18.1% |  | 7.95% (active) | -15.1% (active) | 5.39% (active) |  |  | -4.47% (active) | 6.78% (active) | 2.18% (active) | -12.7% (active) | 5.83% (active) | -31.5% (active) | -10.6% (active)
8 | CC1CCCCN1CCCNC(=O)c1ccc2c(c1)sc1nc(-c3ccc(F)cc3)cn12 (stereo not given) | 105% | 100 |  | 93.8% | 105% | 98.5% | 87.6% | 93.4% | 91% | 109% | 105% | 99.5% | 89.7% | 88.7% | 101% | 99.7%
9 | O=c1oc2ccc(F)cc2c(=O)n1-c1ccc(Br)cc1F | 8.64% (active) | 21.8 | 11.9% | 17% | 5.94% (active) | -3.75% (active) | 6.34% (active) |  |  | 0.521% (active) | 10.2% | -3.48% (active) | 2.22% (active) | 13.4% | 0.328% (active) | -3.03% (active)
10 | CC[C@H](C)[C@@H](C(=O)OC)n1cc(CNC(=O)[C@@H](Cc2ccccc2)NC(=O)OCc2ccccc2)nn1 |  |  | 105% | 92.2% | 115% | 101% | 94.4% |  | 106% | 99.9% | 102% | 97% | 102% | 104% | 103% | 109%
11 | COC(=O)[C@@H]1CCCN1C(=O)[C@H]1CCCN1C(=O)[C@@H](Cc1c[nH]c2ccccc12)NC(=S)Nc1cc(C(F)(F)F)cc(C(F)(F)F)c1 |  | 60.1 | 47.2% | 29.2% | 47% | 11.6% | 67.1% |  | 78.9% | 31.9% | 63.1% | 25.3% | 36.9% | 20.8% | 40.1% | 69.6%
12 | O=C1Nc2ccccc2/C1=C/c1ccc[nH]1 | 92.8% | 78.7 | 29.8% | 49.7% | 81.7% | 86.6% | 99.9% | -24.3% (active) |  | 101% | 89.3% | 12.8% | 96% | 54.7% | 10.4% | 
13 | O=C(CN1C=NC2C(N3CCOCC3)=NC=NC21)c1cccc2ccccc12 (stereo not given) | 97% | 92 | 97.1% | 90.8% | 101% | 102% | 104% | 90.7% | 109% | 99.3% | 96% | 89.3% | 102% | 120% | 102% | 
14 | O=C1N=c2ccccc2=C1c1sc(=Nc2ccccc2)n(Nc2ccccc2)c1O | 105% | 101 | 43.5% | 96.2% | 110% | 102% | 108% |  | 106% | -23% (active) | 108% | 103% | 104% | 116% | 103% | 
15 | CCOC(=O)CSc1c(-c2ccccc2)c2cc(Cl)ccc2[nH]c1=O | 115% | 105 | 89.1% |  | 106% | 84.2% | 84.3% | 98.1% | 103% | 99.8% | 102% | 93.3% | 92.1% | 103% | 98.1% | 107%
16 | CN1C(=O)N(C)C2C1NN=c1s/c(=C\c3ccc([N+](=O)[O-])cc3)c(=O)n12 (stereo not given) | 81.1% | 86.1 | 82.2% | 57.4% | 22.7% | 67.5% | 61.5% | 66.5% | 60.5% | 6.25% (active) | 37.8% | 26% | 37.6% | 84.9% | 35.5% | 
17 | NS(=O)(=O)c1ccc(CCN=C=S)cc1 | 30.1% | 85.5 | 42.8% | 25.6% | -18.6% (active) | 39.7% | 83.6% |  | 63.8% | 27.9% | -22.9% (active) | 2.99% (active) | 0.727% (active) | 81.1% | 8.37% (active) | 122%
18 | O=C(CN1C=NC2C(N3CCOCC3)=NC=NC21)c1ccc(Br)cc1 (stereo not given) | 100% | 99 | 97% | 95.6% | 108% | 102% | 103% | 101% | 103% | 101% | 100% | 99.1% | 103% |  | 107% | 
19 | Cn1c(C(=O)c2cccc3ccccc23)nc2ccccc21 | -1.81% (active) | 49 | 19.9% |  | 29.6% | 45.7% | 4.01% (active) | 17% | 13% | 17.4% | 22.4% | 15.6% | 22.7% | 6.79% (active) | 25.9% | 22%
20 | O=C(CSc1ncccc1C(=O)O)Nc1ccc(Oc2ccccc2)cc1 | 103% | 108 | 89.4% | 104% | 109% | 92% | 100% |  | 97.8% | 105% | 91.9% | 91.5% | 96.9% | 102% | 110% | 100%
21 | COc1ccc(CCN2C(=O)CCSC2=S)cc1 |  | 98.1 | 74.8% | 41.7% | 9.45% (active) | 87.7% | 71.7% | 62% | 96.3% | 4.04% (active) | 21.9% | 16.2% | 17.1% | 106% | 0.314% (active) | 102%
22 | CS(=O)(=O)Nc1ccc(C(=O)NC(C(=O)NO)c2ccc(-c3cccc(F)c3)cc2)cc1 (stereo not given) | 97.3% | 31.6 | 70.9% | 39.6% | 64.7% | 73% | 66.6% | 82.4% | 94.1% | 54.5% | 51.2% | 66.7% | 39.1% | 62.6% | 58.2% | 
23 | COc1ccc2[nH]c(O)c(N=NC(=O)c3oc4ccccc4c3C)c2c1 | 37.8% | 41.7 | -52.8% (active) | 6.33% (active) | -65.5% (active) | 25.5% | 30.5% |  | 70.1% | 28.9% | 35.1% | 22.9% | -28.6% (active) | 45.5% | 43.8% | 
24 | COc1ccc(C2NCCc3c2[nH]c2ccccc32)cc1CN1CCN(c2ccc(F)cc2)CC1 (stereo not given) | 24.6% | 64.8 | 65.3% |  | 66.8% | 92.2% | 54.7% | 54.6% | 69.7% | 38.2% | 29.6% | 33.9% | 41.6% | 17.9% | 40.4% | 88.8%
25 | CCOC(=O)c1sc(-c2ccc(OS(=O)(=O)C[C@]34CCC(CC3=O)C4(C)C)c(C=O)c2)nc1C | 11.6% | 46.9 | 18.6% | -21.8% (active) | -5% (active) | 31.6% | 11% |  | -13.5% (active) | 7.61% (active) | 10.5% | 2% (active) | 5.89% (active) | 66.4% | 7.78% (active) | 46%
26 | Nc1ccc(-c2nc3cc(Oc4ccc(Oc5ccc6[nH]c(-c7ccc(N)cc7)nc6c5)cc4)ccc3[nH]2)cc1 | 91.3% | 113 | 114% |  | 122% | 108% | 103% | 77.3% | 105% | 109% | 98.4% | 85.1% | 97% | 106% | 104% | 98.7%
